Among the data in PubChem BioAssay (NCI) are growth values, retold here.

Experiment in all cases: NCI-60 one-dose screen, 48 h (100 = growth as untreated, 0 = no growth, -100 = all killed)
What all share (settings): 10 µM unless noted

Experiment [1] deals with NCI-H23 lung.
The test system of experiment [2] is NCI-H226 lung.
In experiment [3] the test system is NCI-H322M lung.
Experiment [4] deals with HOP-62 NSCLC.
The subject of experiment [5] is NCI-H460 lung.
Experiment [6] has as its system HOP-92 NSCLC.
Experiment [7] deals with NCI-H522 lung.
In experiment [8] the test system is A549/ATCC NSCLC.
In experiment [9] the test system is 786-0 renal.
For experiment [10], the system named is COLO 205 colon.
Experiment [11] has as its system DU-145 prostate.
Experiment [12] has as its system K-562 leukemia.
In experiment [13] the test system is MALME-3M melanoma.
Experiment [14] concerns MDA-MB-231 breast.
For experiment [15], the system named is SF-268 CNS.
The test system of experiment [16] is SF-295 CNS.
Experiment [17] has as its system SF-539 CNS.
Experiment [18] relates to UACC-257 melanoma.
The subject of experiment [19] is M14 melanoma.

About 83,000 compounds went through this panel and 20% of them were active in at least one assay; those are over-represented in the sample as a whole.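 Negative percent growth values reflect cell death: -40 means 40% of the cells present at the start died, and -100 means all died.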 Unmarked numbers belong to inactive results. Active and inactive are the calls of the source. The calls were made as follows: active = growth percent below 10; inactive = the rest.

On to `CN1CCN(c2ccc3nc(-c4cc(C(C)(C)C)c(O)c(C(C)(C)C)c4)[nH]c3c2)CC1`, for which the growth in experiment [1] was 92.6%; in experiment [2], 96%; in [3] it was 81%; in [4], 69.8%; in [5], 3.88% (active); in [6] it was 48.6%. The growth is 75.5% in experiment [7]; 53.4% in [8]; 55.4% in experiment [9]; -56.7% (active) in experiment [10]; 77.6% in experiment [11]; -11.3% (active) in [12]. The growth in [13] was -91.6% (active); in [14], 38.6%; in experiment [15] it was 72.7%; in experiment [16] it was 93.7%; in experiment [17] it was 64.4%; in experiment [18], -53.2% (active). In addition, the growth in experiment [19] is 11%.

Take `COc1cc(Nc2cc(O)c3c(=O)cc(-c4ccccc4)oc3c2)cc(OC)c1`: the growth in experiment [1] was 35.9%; in experiment [2] it was 67.7%; in [3] it was 44.1%; in [4], 35.5%; in [5] it was 7.62% (active); in [6], 79.5%. Besides, the growth in experiment [7] was -35.3% (active); in experiment [8], 25.9%; in [9], 45.4%; in experiment [10] it was 48.4%; in [11] it was 20%; in [12], 13.1%. Besides, the growth in experiment [13] was 73.6%; in [14], 15.9%; in experiment [15] it was 48.2%; in [16] it was 33.5%; in experiment [17], -35.2% (active); in experiment [18], 77.9%. In experiment [19], the growth was 28.4%.

Turning to `COc1nc(N)nc(-n2c(-c3ccc(C)cc3)nc3ccccc32)c1NCc1ccc(C)cc1`, the growth in experiment [1] was 95.6%; in experiment [2] it was 89%; in experiment [3] it was 90.2%; in experiment [4], 86.5%; in experiment [5], 105%; in experiment [6], 78.2%. Moreover, the growth in [7] was 79.9%; in experiment [8] it was 78.4%; in experiment [9] it was 90.3%; in experiment [10], 108%; in [11] it was 103%; in experiment [12], 87.2%. Further, the growth is 105% in experiment [13]; 80.4% in [14]; 94.9% in experiment [15]; 92.8% in [16]; 98.3% in [17]; 100% in [18]. Moreover, the growth in experiment [19] is 95.6%.

As to `COc1cc2nc(Cc3ccc(C)cc3)[nH]c(=O)c2cc1OC`, the growth was 105% in [1]; 95.9% in experiment [2]; 236% in [3]; 104% in experiment [4]; 107% in [5]; 69.1% in [6]. The growth was 92.8% in [7]; 49.3% in [8]; 103% in experiment [9]; 123% in [10]; 100% in experiment [11]; 94.3% in [12]. The growth in experiment [13] was 277%; in experiment [14], 98.8%; in experiment [15], 105%; in [16] it was 121%; in [17], 104%; in [18], 105%. Further, the growth in [19] was 113%.

Consider `CC1CCN(C(=O)OCc2nc3nc(Cl)nc(N4CCOCC4)c3[nH]2)CC1`, for which the growth in [1] is 8.48% (active); in [2], -73.7% (active); in [3], 68%; in experiment [4], 46.4%; in experiment [5] it was 10.5%; in experiment [6], -48.8% (active). Further, the growth was -67.8% (active) in experiment [7]; 6.08% (active) in [8]; -79.8% (active) in [9]; -86.6% (active) in experiment [10]; -76.7% (active) in experiment [11]; -16.7% (active) in experiment [12]. Also, the growth is -78.9% (active) in experiment [13]; -60.1% (active) in experiment [14]; -81.6% (active) in [15]; 88.3% in [16]; -47.1% (active) in experiment [17]; -89.7% (active) in [18]. Further, the growth in [19] is -50.9% (active).

As to `CCCOc1nc(SCCC)nc2c1cnn2-c1ccccc1`, the growth in experiment [1] was 93.8%; in experiment [2], 96.6%; in [3], 137%; in experiment [4], 126%; in experiment [5], 101%; in experiment [6], 98.2%. Moreover, the growth was 3.95% (active) in experiment [7]; 100% in [8]; 105% in [9]; 103% in experiment [10]; 110% in experiment [11]; 119% in experiment [13]. The growth was 105% in experiment [14]; 87.7% in experiment [15]; 108% in experiment [16]; 98.4% in experiment [17]; 113% in experiment [18]; 109% in experiment [19].

`O=C(O)c1cn(C2CC2)c2cc(N3CCN(C(=O)C[n+]4cccc5ccccc54)CC3)c(F)cc2c1=O`: the growth was 84.4% in [1]; 101% in experiment [2]; 102% in experiment [3]; 98.9% in experiment [4]; 96.6% in experiment [5]; 95.5% in experiment [6]. For the same compound, the growth in experiment [7] was -90% (active); in experiment [8], 98.7%; in experiment [9], 48.5%; in [10] it was 34.5%; in experiment [11], 91.7%; in experiment [13] it was -41.7% (active). Further, the growth was 99.8% in experiment [14]; 68.2% in [15]; 107% in experiment [16]; 69.1% in experiment [17]; 82.3% in [18]; 64.8% in [19].

On to `CCn1cc(C2NC(=O)c3ccccc3N2)c2cccc(C)c21` (stereo not given), for which the growth in experiment [1] is 30.1%; in experiment [2] it was 57.2%; in experiment [3], 36.7%; in [4], 31.6%; in experiment [5] it was 1.6% (active); in [6] it was 80.5%. In addition, the growth was -39.8% (active) in [7]; 18.4% in experiment [8]; 39.4% in [9]; -17.3% (active) in [10]; 12.2% in [11]; 3.49% (active) in experiment [12]. Moreover, the growth was 48% in experiment [13]; 15.3% in experiment [14]; 43.2% in experiment [15]; 3.52% (active) in experiment [16]; -49.7% (active) in experiment [17]; 66.7% in experiment [18]. Further, the growth in [19] was 8.05% (active).

In the case of `COc1ccc(NS(=O)(=O)c2ccc(C)cc2)c([N+](=O)[O-])c1`, the growth in experiment [1] is 96.6%; in experiment [2] it was 90.8%; in experiment [3] it was 94%; in [4] it was 97.3%; in experiment [5] it was 106%; in [6], 83.5%. The growth in experiment [7] is 87.9%; in experiment [8], 99.7%; in [9] it was 107%; in [10], 112%; in experiment [11], 111%; in [12], 93.2%. Further, the growth in experiment [13] was 96.2%; in experiment [14], 96%; in experiment [15], 101%; in experiment [16], 110%; in experiment [17], 110%; in experiment [18], 98.7%. In experiment [19], the growth was 109%.

On to `O=c1[nH]c2c(s1)CCCC2CN1CCCCC1` (stereo not given), for which the growth is 96.5% in experiment [1]; 95.1% in [2]; 112% in experiment [3]; 83.7% in [4]; 106% in experiment [5]; 104% in experiment [6]. Further, the growth in experiment [7] is 89.5%; in [8], 80.4%; in experiment [9] it was 96.2%; in [10], 98.4%; in experiment [11], 109%; in experiment [13], 107%. Further, the growth in [14] was 133%; in experiment [15], 98.7%; in experiment [16], 104%; in experiment [17] it was 105%; in experiment [18] it was 92%.

For `Brc1ccc(C2CC(c3cccc(Nc4ccncc4)c3)=NN2c2ccccc2)cc1` (stereo not given), the growth in [1] is 85.6%; in experiment [2], 95%; in [3] it was 87.3%; in [4], 77.2%; in experiment [5] it was 0.717% (active); in [6] it was 62.5%. Further, the growth in [7] was 87.4%; in [8] it was 54.7%; in experiment [9], 90.2%; in experiment [10], 0.175% (active); in experiment [11] it was 88.7%; in experiment [12], 4.05% (active). Also, the growth in [13] was 66.7%; in experiment [14], 84.4%; in experiment [15] it was 103%; in experiment [16], 89%; in experiment [17] it was 84.4%; in experiment [18] it was 84%. Besides, the growth in experiment [19] is 101%.
